Where a name gives a salt, the structure may show the parent alone.
What was measured:
Conditions in all cases: 20 µM; incubation time: 27 h, anaerobic, 37 °C;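 for the amine columns active = adjusted P below 0.05 in both replicates with a change the same way and a mean fold change under 0.8 or over 1.25; inactive = the rest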
[1] = system: Clostridium sporogenes DSM 1664; test: growth (OD595) fold change vs plate DMSO controls (fold change (ratio)); higher = more growth
Outline: (§1)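 Shaken 96-well cultures in mGAM, grown anaerobically for 27 h at 37 °C, were read at 595 nm. OD came from blank-subtracted readings, corrected for background with 20 µM compound solutions in water and scaled by a calibration factor of 5. Growth is the fold change versus the plate's median DMSO control. Values average 2 biological replicates, and any fold change above 1.5 is NA.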

[2] = system: Escherichia coli IAI1; test: as above
Outline: as §1

[3] = system: Klebsiella aerogenes DSM 30053; test: as above
Outline: as §1

[4] = system: Ruminococcus gnavus DSM 108212; test: as above
Outline: as §1

[5] = system: Klebsiella aerogenes DSM 30053; test: fold change of Histamine concentration vs plate DMSO controls (fold change (ratio)); higher = more amine produced, active = hit call of the paper (significant change in both replicates, either direction)
Outline: (§2)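 Amines were quantified by LC–triple-quadrupole MS in dynamic MRM mode against external calibration curves, with drift correction within each batch. The samples were whole anaerobic mGAM cultures of four gut bacterial strains, grown for 27 h at 37 °C in 80 µL wells and extracted with cold acetonitrile/methanol with 0.1% formic acid, then centrifuged. Values are reported as fold change over DMSO controls on the same plate. The mean of 2 biological replicates is given.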

[6] = system: Clostridium sporogenes DSM 1664; test: fold change of Tryptamine concentration vs plate DMSO controls (fold change (ratio)); higher = more amine produced, active = hit call of the paper (significant change in both replicates, either direction)
Outline: as §2

[7] = system: Ruminococcus gnavus DSM 108212; test: as above
Outline: as §2

[8] = system: Escherichia coli IAI1; test: fold change of Putrescine concentration vs plate DMSO controls (fold change (ratio)); higher = more amine produced, active = hit call of the paper (significant change in both replicates, either direction)
Outline: as §2

[9] = system: Klebsiella aerogenes DSM 30053; test: as above
Outline: as §2

[10] = system: Escherichia coli IAI1; test: fold change of Cadaverine concentration vs plate DMSO controls (fold change (ratio)); higher = more amine produced, active = hit call of the paper (significant change in both replicates, either direction)
Outline: as §2

[11] = system: Klebsiella aerogenes DSM 30053; test: as above
Outline: as §2

[12] = system: Ruminococcus gnavus DSM 108212; test: fold change of 2-Phenylethylamine concentration vs plate DMSO controls (fold change (ratio)); higher = more amine produced, active = hit call of the paper (significant change in both replicates, either direction)
Outline: as §2

| SMILES | growth [1] | growth [2] | growth [3] | growth [4] | fold change of Histamine concentration [5] | fold change of Tryptamine concentration [6] | fold change of Tryptamine concentration [7] | fold change of Putrescine concentration [8] | fold change of Putrescine concentration [9] | fold change of Cadaverine concentration [10] | fold change of Cadaverine concentration [11] | fold change of 2-Phenylethylamine concentration [12] |
| --- | --- | --- | --- | --- | --- | --- | --- | --- | --- | --- | --- | --- |
| Cc1nnc(-c2ccccc2)c(=O)n1N | 0.969 | 1.05 | 0.993 | 1.01 | 1.04 (inactive) | 0.988 (inactive) | 1.04 (inactive) | 0.965 (inactive) | 1 (inactive) | 1.03 (inactive) | 0.972 (inactive) | 1.13 (inactive) |
| Oc1cc(Cl)ccc1Oc1ccc(Cl)cc1Cl [Triclosan] | 0.874 | 0.0332 | 0.299 | 1.21 | 0.0779 (active) | 0.699 (inactive) | 0.715 (active) | 0.258 (active) | 0.248 (active) | 1.13 (inactive) | 0.828 (inactive) | 0.734 (active) |
| C[C@]12CCC(=O)C=C1CC[C@@H]1[C@@H]2C(=O)C[C@]2(C)C(=O)CC[C@@H]12 [Adrenosterone] | 1.1 | 1.04 | 1.01 | 1 | 0.94 (inactive) | 1.02 (inactive) | 1.07 (inactive) | 1.09 (inactive) | 0.998 (inactive) | 1.01 (inactive) | 1.02 (inactive) | 1.07 (inactive) |
| C#C[C@]1(O)CC[C@H]2[C@@H]3CCC4=CC(=O)CC[C@]4(C)[C@H]3CC[C@@]21C [Ethisterone] | 0.939 | 1.07 | 1.01 | 0.986 | 1.05 (inactive) | 1.02 (inactive) | 1 (inactive) | 1.03 (inactive) | 1.04 (inactive) | 0.988 (inactive) | 0.997 (inactive) | 1.04 (inactive) |
| N#Cc1c[nH]cc1-c1cccc2c1OC(F)(F)O2 | 0.873 | 0.959 | 0.984 | 1.17 | 1.01 (inactive) | 1.03 (inactive) | 0.939 (inactive) | 0.993 (inactive) | 0.977 (inactive) | 1.08 (inactive) | 0.981 (inactive) | 0.972 (inactive) |
| NCCc1c[nH]c2ccc(O)cc12 [Serotonin hydrochloride] | 0.937 | 0.985 | 0.99 | 0.934 | 1.1 (inactive) | 1.02 (inactive) | 1 (inactive) | 0.993 (inactive) | 1.08 (inactive) | 1.06 (inactive) | 1.06 (inactive) | 0.93 (inactive) |
| CN1C[C@H](CNC(=O)OCc2ccccc2)C[C@@H]2c3cccc4c3c(cn4C)C[C@H]21 [Metergoline] | 1.1 | 1.09 | 1.03 | 1.03 | 0.987 (inactive) | 0.943 (inactive) | 0.94 (inactive) | 1.04 (inactive) | 0.996 (inactive) | 1.08 (inactive) | 1 (inactive) | 0.967 (inactive) |
| CC(=O)OCC(=O)[C@H]1CC[C@H]2[C@@H]3CC[C@H]4C[C@H](O)CC[C@]4(C)[C@H]3C(=O)C[C@]12C [Alfadolone acetate] | 0.985 | 1.26 | 0.997 | 1.11 | 1.03 (inactive) | 1.04 (inactive) | 1.02 (inactive) | 1.22 (inactive) | 0.981 (inactive) | 1.03 (inactive) | 0.977 (inactive) | 1.01 (inactive) |
| CC1(C(=O)Nc2ccc(O)c(Cl)c2Cl)CCCCC1 | 0.939 | 1.02 | 1 | 1.22 | 0.992 (inactive) | 0.999 (inactive) | 0.96 (inactive) | 0.992 (inactive) | 0.99 (inactive) | 1.03 (inactive) | 1 (inactive) | 0.987 (inactive) |
| CC(=O)O[C@H]1CC[C@@]2(C)C(=CC[C@@H]3[C@@H]2CC[C@]2(C)C(=O)CC[C@@H]32)C1 [Dehydroisoandosterone 3-acetate] | 0.905 | 1.04 | 0.994 | 1.08 | 1.02 (inactive) | 0.937 (inactive) | 1.04 (inactive) | 1.08 (inactive) | 1.04 (inactive) | 1.01 (inactive) | 1.01 (inactive) | 1.04 (inactive) |
| COc1ccc(CCN2CCC(Nc3nc4ccccc4n3Cc3ccc(F)cc3)CC2)cc1 [Astemizole] | 1.26 | 1.02 | 1.01 | – | 0.968 (inactive) | 1.02 (inactive) | 0.838 (inactive) | 1.01 (inactive) | 0.988 (inactive) | 1.05 (inactive) | 0.994 (inactive) | 0.796 (inactive) |
| CC(C)C[C@H]1C(=O)N2CCC[C@H]2[C@]2(O)O[C@](NC(=O)[C@@H]3C=C4c5cccc6[nH]c(Br)c(c56)C[C@H]4N(C)C3)(C(C)C)C(=O)N12 [Bromocryptine mesylate] | 1.19 | 1.05 | 1.11 | 1.06 | 0.914 (inactive) | 0.868 (inactive) | 1.03 (inactive) | 1.03 (inactive) | 0.98 (inactive) | 1.04 (inactive) | 1.01 (inactive) | 1 (inactive) |
| CN1[C@@H]2CC[C@H]1C[C@@H](OC(=O)C(CO)c1ccccc1)C2 (stereo not given in full) [Atropine sulfate monohydrate] | – | 0.98 | – | 0.986 | 1.03 (inactive) | – | 1.01 (inactive) | 0.982 (inactive) | 1.02 (inactive) | 0.957 (inactive) | 1.02 (inactive) | 1.01 (inactive) |
| CCC(=O)O[C@H]1CC[C@H]2[C@@H]3CCC4=CC(=O)CC[C@]4(C)[C@H]3CC[C@]12C [Testosterone propionate] | 1.02 | 1.01 | 1.03 | – | 1.02 (inactive) | 0.993 (inactive) | 1.08 (inactive) | 0.938 (inactive) | 1.02 (inactive) | 0.985 (inactive) | 1.07 (inactive) | 1.23 (inactive) |
| C[CH2][Hg][S]c1ccccc1C(=O)[O-].[Na+] [Thimerosal] | 0.878 | 0.91 | 0.707 | – | 0.531 (inactive) | 0.986 (inactive) | 0.487 (active) | 0.936 (inactive) | 0.953 (inactive) | 0.896 (inactive) | 1 (inactive) | 0.496 (inactive) |
| C=C1C[C@@H]2[C@H](CC[C@]3(C)C(=O)CC[C@@H]23)[C@@]2(C)C=CC(=O)C=C12 [Exemestane] | 0.934 | 1 | 1.03 | 1.07 | 0.984 (inactive) | 1.07 (inactive) | 1.03 (inactive) | 1.05 (inactive) | 0.981 (inactive) | 0.996 (inactive) | 1 (inactive) | 1.02 (inactive) |
| CC(COc1ccc(Oc2ccccc2)cc1)Oc1ccccn1 (stereo not given) | 1.06 | 0.987 | 1.01 | 0.945 | 1.02 (inactive) | 1.02 (inactive) | 1.06 (inactive) | 1.01 (inactive) | 1.03 (inactive) | 1.02 (inactive) | 1.02 (inactive) | 1.08 (inactive) |
| CC(C)(N)Cc1ccccc1 [Phentermine hydrochloride] | 0.937 | 0.981 | 1.24 | 0.221 | 0.896 (inactive) | 1.03 (inactive) | 0.176 (active) | 0.983 (inactive) | 1.01 (inactive) | 1.05 (inactive) | 1.05 (inactive) | 0.213 (active) |

Source: the supplement of paper PMC12494721
